# Compound activity as filed in PubChem.
# An excerpt weighted towards active compounds, which were near 1.5% of everything screened.
# RAD52 inh – RAD52 DNA annealing inhibitors, primary screen, biochemical, FRET, single point, set 2. hit rate 0.46% among 360,000. recombinant RAD52 DNA annealing, FRET fluorescence. inhibition, % at 18.7 µM. AID 651710, 2012. DNA repair protein RAD52 homolog (Homo sapiens), P43351;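 active means every replicate showing at least 50% inhibition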
# Target sequence (P43351 whole entry, looked up): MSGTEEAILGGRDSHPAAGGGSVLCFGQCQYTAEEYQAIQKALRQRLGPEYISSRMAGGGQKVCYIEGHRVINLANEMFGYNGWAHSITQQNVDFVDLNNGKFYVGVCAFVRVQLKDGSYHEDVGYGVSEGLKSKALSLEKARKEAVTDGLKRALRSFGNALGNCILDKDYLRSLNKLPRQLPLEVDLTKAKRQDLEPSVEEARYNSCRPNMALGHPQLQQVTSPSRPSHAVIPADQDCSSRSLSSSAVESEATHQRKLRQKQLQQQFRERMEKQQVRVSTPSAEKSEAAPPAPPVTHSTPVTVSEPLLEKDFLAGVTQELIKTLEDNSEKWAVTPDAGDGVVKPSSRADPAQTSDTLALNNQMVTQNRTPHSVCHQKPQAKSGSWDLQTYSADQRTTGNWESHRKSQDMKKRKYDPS
# FID counter – compounds displacing fluorescent DNA intercalator, primary screen, artefact control for HCV NS3 helicase inhibitor project, biochemical, FID fluorescence; DNA fluorescent intercalator displacement; inhibition, % at 7.9 µM; hit rate 0.17% among 290,000; AID 1845, 2009; in the data active means inhibition above about 37%;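 further: 0% = vehicle and 100% = reference compound; higher means more ethidium bromide displaced from hairpin DNA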
# N-glyco inh – increase of ERlucT glycosylation luciferase signal, primary screen, N-linked glycosylation inhibitor project, D54 ERlucT cells, luminescence, set 2 | D54 ERlucT glycosylation luciferase reporter, 24 h; percent of 100 nM tunicamycin response | reporter increase, % at 12.5 µM | hit rate 0.23% among 360,000 | AID 588692, 2011;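 active means mean luciferase reporter signal, scaled so untreated is 0 and the glycosylation-blocking control 100, at or above a set limit in every replicate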;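 further: luciferase carries N-glycosylation sites so blocking glycosylation raises the light; 0% = median of neutral control wells and 100% = median of 100 nM tunicamycin wells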
# RAD54 inh – inhibitors of human RAD54 branch migration, primary screen, biochemical, fluorescence, single point; hit rate 0.14% among 360,000; inhibition, % at 10.4 µM; RAD54 Holliday junction branch migration, FAM/BHQ fluorescence;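 active means mean normalized replicate activity at least 40 and at least half of replicates scoring 40 or more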;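 further: 0% = median of neutral control wells and 100% = median of positive control wells; inhibitors cause a drop in the FAM fluorescence signal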
# CendR NRP1 mod – modulators of CendR peptide binding to NRP-1, primary screen, biochemical, fluorescence polarization, uHTS; FAM-RPARPAR peptide binding to NRP-1; inhibition, % at 25 µM; Neuropilin-1 (Homo sapiens), O14786; hit rate 0.85% among 360,000;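 active means inhibition or corrected inhibition above about 18%, plus a signal ratio from 0.5 to 1.5, limit read from the data, passing the limit was not always enough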
# miR-122 sensor – miR-122 Renilla sensor signal increase in Huh7, primary screen, miR-122 inhibitor project, cell-based, single point, plate reader; Huh7 miR-122 Renilla luciferase sensor, 48 h; neutral wells = 0, positive control = 100; activation (reporter increase), % at 12.5 µM; hit rate 0.3% among 340,000; AID 602342, 2012;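 active means mean replicate activation score at least 90 and every replicate individually at or above 90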;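 further: higher luciferase means less miR-122 activity so hits act as miR-122 inhibitors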
# Numbers without * were called inactive; nt = no result given; [ ] = remark or other dose.
SMILES,RAD52 inh,FID counter,N-glyco inh,RAD54 inh,CendR NRP1 mod,miR-122 sensor
O=C(Cc1ccccn1)N1CCCCN2[C@@H](CO)[C@@H](c3ccc(-c4ccccc4)cc3)[C@@H]2C1,-13.3,nt,nt,0.6,nt,1.1[16.7 µM]
CC(=O)N(C)CC#CCN1CCC(O)CC1,-11.0,nt,0.1,-8.3,37.4*,-2.6
Clc1cccc(N2CCNCC2)c1Cl,nt,14.0,-1.8,-0.7,5.8,-1.4
COCC#Cc1ccc([C@@H]2[C@H]3CN(C(=O)Cc4ccccn4)CCCCN3[C@H]2CO)cc1,-29.5,nt,nt,-2.6,nt,-5.3[16.7 µM]
Cc1c2ccncc2c(C)c2c1[nH]c1ccccc12,nt,53.8*,7.3,50.6*,-10.3,-21.9
O=C(Cc1cccnc1)N1CCCCN2[C@H](C1)[C@H](c1ccc(C#CC3CC3)cc1)[C@@H]2CO,12.8,nt,nt,-11.8,nt,0.1[16.7 µM]
COC(=O)[C@@H]1C[C@H]1[C@@H](NP(=O)(c1ccccc1)c1ccccc1)c1ccccc1,5.4,-31.7,32.0*,4.0,-6.8,-0.4
c1ccc2c(c1)[nH]c1cnccc12,0.3,1.2,0.1,12.0,-0.2,2.7
COC12CCC3(CC1C(C)(O)C(C)(C)C)[C@H]1Cc4ccc(O)c5c4[C@@]3(CCN1CC1CC1)C2O5 (stereo not given in full),3.3,nt,58.9*,-5.6,-2.3,-8.7
O=C1CNC[C@H]2[C@@H](c3ccc(Br)cc3)[C@H](CO)N12,13.8,nt,nt,nt,nt,nt
O=C(Cc1cccnc1)N1CCCCN2[C@H](CO)[C@H](c3ccc(C#CC4CC4)cc3)[C@H]2C1,7.0,nt,nt,-5.2,nt,27.0[16.7 µM]
O=C1NC(=O)C(=Cc2ccccc2[N+](=O)[O-])C(=O)N1,-10.8,nt,1.5,nt,25.4*,nt
Cc1ccc(OC(=O)N(C)C[C@@H]2OCc3ccccc3-c3c(n(C)c4ccccc34)C(=O)N([C@H](C)CO)C[C@@H]2C)cc1,-0.7,nt,nt,nt,nt,nt
COC(=O)[C@H]1C[C@@H]1[C@H](NP(=O)(c1ccccc1)c1ccccc1)c1ccccc1,-4.6,-38.0,0.9,10.4,-8.4,3.6
O=[N+]([O-])c1cc2c(cc1CNCCc1ccc3c(c1)OCO3)OCO2,-11.9,3.6,3.4,3.2,36.6*,-12.3
COc1cc2c(cc1O)C[C@H]1c3c(cc(O)c(OC)c3-2)CCN1C,35.9,nt,7.7,7.1,-21.0,-12.2
CC1(C)CN=C(Nc2ccc(F)c(Cl)c2)S1,-4.1,-4.1,-0.5,nt,27.1*,nt
O=P(CN1CCN(c2ccccc2)CC1)(N1CCCCC1)N1CCCCC1,nt,-40.9,-2.4,3.8,34.2*,-10.4
CCCCCSc1cc(OC)c(CCN(C)C)cc1OC,nt,36.9*,-0.1,3.4,-6.2,17.3
CCCC(CCC)C(=O)OC[N+](C)(C)CCOC(=O)C(O)(c1ccccc1)C1CCCC1 (stereo not given),29.3,41.5*,-0.7,15.4,1.7,1.1
CCN(CC)C(=O)c1ccc2c(c1)C1C(Cl)C(Sc3ccccc3[N+](=O)[O-])CC1C(C(=O)O)N2 (stereo not given),nt,12.5,-2.4,nt,46.5*,nt
CN1CCc2cc3c(c4c2C1Cc1ccccc1-4)OCO3 (stereo not given),-25.0,29.8,9.8,42.7,51.3*,nt
O=C1c2cccc(N3CCNCC3)c2C2CCCCN12 (stereo not given),-27.6,nt,4.3,1.0,20.8*,-1.2
C[n+]1c(-c2ccccc2)c2cc(N)ccc2c2ccc(N)cc21,21.2,37.7*,-16.0,88.2*,55.9*,-7.0
N#Cc1cccc(-c2ccc([C@H]3[C@H](CO)N4CCCCN(C(=O)Cc5ccncc5)C[C@@H]34)cc2)c1,-31.8,nt,nt,5.4,nt,9.6[16.7 µM]
CN(C)C(CNC(=O)Cc1c(Cl)cccc1Cl)c1ccccc1 (stereo not given),-18.3,8.7,-2.2,nt,26.4*,nt
CCN(CC)C(=O)c1ccc2c(c1)C1C=CCC1C(C(=O)O)N2 (stereo not given),-276.0,-34.7,0.1,-51.0,44.8*,-5.0
